Reference: the OligoGym collection

The sequences below were run against SLC39A12 (assay: pooled miR-30 sensor sort-seq; sequence = guide strand). Settings: shRNA.

Sequence | sensor-assay potency score (higher = more potent)
TTGCAGTTGATTTTACTCCAAC | -1.11
TTGTCCCAGACAAACACCCTGG | -0.6
TAGAAATATCTCCACCAGCTGC | -1.07
TTTATTACTCATGTTGAGCTTT | -0.0356

These sequences were tested against SLC39A3 in the same assay as above. Settings: shRNA.

Sequence | sensor-assay potency score (higher = more potent)
AAAATCTGTCTCGATGATCTTC | 0.079
TGTCTCGATGATCTTCACGGGG | -0.768
TAGTCGGTGCTGATGTGGCCGA | -1.33
TCAGTGTTGAAAATGCATCAGA | -0.941
TAGGTGGGTAGTCTGGTCTGAT | -0.578
TGATTATCAGGTGACAACCGAC | -1.07
TACCTTTTCCCTCACAGCGGGC | -1.41
TTAAAAAGTAGCAGTGCTCTGA | 0.00339
TTTCTGGACACTAGGCACGAGG | -1.43
TTACCTTTTCCCTCACAGCGGG | -0.333
TCTGTCTCGATGATCTTCACGG | -0.084
TTGCAGAGAGAGAGGATCTTTT | -0.914

These sequences were tested against SLC44A2 in the same assay as above. Settings: shRNA.

Sequence | sensor-assay potency score (higher = more potent)
TTATAGTACTCAAAGTCCCGGG | 0.0732
TTTGATGAGTGCAATCGCGATG | -0.724
TGTAGCAGTGAAATATTCCGTA | 0.424
TTACTTGTTTCTCGCAGTCTGG | -0.794
TATAGTACTCAAAGTCCCGGGA | -0.338
TCTTTGATGAGTGCAATCGCGA | -1.09
TCAGACACAAACACCGTCCTTC | 0.677
TACTTGTTTCTCGCAGTCTGGA | -0.0969
TAATCCAGTACCAAGAGACGGT | 0.196
TTGTTGGTCTTGTTCAAGGGTT | -0.803
TTATAGACCGCTTCGTTGGAAG | -0.973

These sequences were tested against SLC45A3 in the same assay as above. Settings: shRNA.

Sequence | sensor-assay potency score (higher = more potent)
TAGCTGTTAACCCTGAGCCTGG | -0.971
TAGGTGTGTCTCAACTAGGAGG | -0.961
TAGGCAGTGACAGACTGGCTGA | -0.555
TTTGGGCAGGAACACCTGCTTC | -1.54
AAATCCGTGTAAAACAGCGTGA | -0.511
TAGCAGGTTGACCAGCAAGAGC | -1.81
AAAGGTTAGCAGGTTGACCAGC | -0.476
TCTTGTCAAATACTACCTGTGT | -0.281
TTCATCATAGTGTCTCCGGGCC | 0.0522
AAGGTCATGAGTGCCATCCAGC | -1.03
TAAAACAGCGTGAAGGTCATGA | 0.302
TGAACTTCTCCTCTACCCCCAC | -0.547
